# About 7,900 targets were measured; listed, in parts, are those with a hit and a random draw of the rest. About 0.6% of all pairs of compound and target were hits.
# Compound: CC1=C(C(CC(=O)N1)C2=CC=C(C=C2)C(F)(F)F)C(=O)NC3=C(C=C4C(=C3)C=NN4)F
# Test: log2 fold change, soluble protein after heating vs DMSO (PISA); higher = thermal stabilisation; K562 cells, 10 uM, 30 min; active = over 0.2 and 3.5 SD of the protein, either way, in both replicates (recomputed)
# Summary of the method: (§1)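 Thermal stability values are relative to control samples and come from duplicates. They are expressed as log2 fold changes. For measurement, K562 cells (2×10^6 cells/mL) received 10 μM compound for 30 min, and aliquots were heated for 3 min over 48°C-58°C, pooled, and extracted at 4°C in PBS with 0.5% NP-40. Soluble protein, the supernatant after 21,000xg for 90 min, was quantified by TMTpro 16plex LC-MS/MS with equalised channel sums.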
# Chain of UniProt O15347 (O15347 whole entry, looked up): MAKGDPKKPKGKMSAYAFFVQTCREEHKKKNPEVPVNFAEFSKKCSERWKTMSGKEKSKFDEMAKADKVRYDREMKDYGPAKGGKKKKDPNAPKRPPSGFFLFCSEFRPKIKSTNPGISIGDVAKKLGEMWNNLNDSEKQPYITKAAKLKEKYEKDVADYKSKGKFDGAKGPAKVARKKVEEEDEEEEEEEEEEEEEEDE
# Chain of UniProt P49841 (P49841 whole entry, looked up): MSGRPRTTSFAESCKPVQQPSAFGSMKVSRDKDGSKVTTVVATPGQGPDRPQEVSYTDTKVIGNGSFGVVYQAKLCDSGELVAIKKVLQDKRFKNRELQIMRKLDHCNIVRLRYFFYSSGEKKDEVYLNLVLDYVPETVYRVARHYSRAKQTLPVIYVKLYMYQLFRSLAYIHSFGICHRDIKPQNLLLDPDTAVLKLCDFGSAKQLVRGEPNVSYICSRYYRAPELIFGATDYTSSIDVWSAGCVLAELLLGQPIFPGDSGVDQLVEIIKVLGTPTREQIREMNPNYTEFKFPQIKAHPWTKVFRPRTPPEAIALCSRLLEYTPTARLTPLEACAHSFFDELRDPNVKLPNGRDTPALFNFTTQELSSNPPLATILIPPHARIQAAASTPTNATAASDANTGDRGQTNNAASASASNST
# Chain of UniProt Q12894 (Q12894 whole entry, looked up): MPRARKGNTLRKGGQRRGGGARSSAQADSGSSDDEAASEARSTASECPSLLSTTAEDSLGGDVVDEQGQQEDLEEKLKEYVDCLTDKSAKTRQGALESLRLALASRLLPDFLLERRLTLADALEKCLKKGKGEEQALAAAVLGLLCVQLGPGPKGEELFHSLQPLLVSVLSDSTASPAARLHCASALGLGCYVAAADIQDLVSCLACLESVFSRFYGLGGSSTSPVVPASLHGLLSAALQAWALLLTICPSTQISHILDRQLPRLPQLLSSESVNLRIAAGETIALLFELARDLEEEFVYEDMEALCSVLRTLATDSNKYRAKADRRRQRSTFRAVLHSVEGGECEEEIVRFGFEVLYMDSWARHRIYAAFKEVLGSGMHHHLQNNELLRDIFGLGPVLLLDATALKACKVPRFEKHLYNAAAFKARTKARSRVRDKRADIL
# Chain of UniProt P52597 (P52597 whole entry, looked up): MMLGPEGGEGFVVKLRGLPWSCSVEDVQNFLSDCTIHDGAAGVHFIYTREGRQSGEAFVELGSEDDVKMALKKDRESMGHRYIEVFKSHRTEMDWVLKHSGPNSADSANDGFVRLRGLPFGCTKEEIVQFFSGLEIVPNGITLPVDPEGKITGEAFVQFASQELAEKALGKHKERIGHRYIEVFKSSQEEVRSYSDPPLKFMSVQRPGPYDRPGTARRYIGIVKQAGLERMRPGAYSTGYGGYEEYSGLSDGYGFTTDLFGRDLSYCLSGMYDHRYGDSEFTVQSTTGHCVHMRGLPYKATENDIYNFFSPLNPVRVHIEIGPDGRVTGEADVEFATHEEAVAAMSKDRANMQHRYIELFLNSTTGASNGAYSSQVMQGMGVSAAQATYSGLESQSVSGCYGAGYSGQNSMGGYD
# Chain of UniProt P50213 (P50213 whole entry, looked up): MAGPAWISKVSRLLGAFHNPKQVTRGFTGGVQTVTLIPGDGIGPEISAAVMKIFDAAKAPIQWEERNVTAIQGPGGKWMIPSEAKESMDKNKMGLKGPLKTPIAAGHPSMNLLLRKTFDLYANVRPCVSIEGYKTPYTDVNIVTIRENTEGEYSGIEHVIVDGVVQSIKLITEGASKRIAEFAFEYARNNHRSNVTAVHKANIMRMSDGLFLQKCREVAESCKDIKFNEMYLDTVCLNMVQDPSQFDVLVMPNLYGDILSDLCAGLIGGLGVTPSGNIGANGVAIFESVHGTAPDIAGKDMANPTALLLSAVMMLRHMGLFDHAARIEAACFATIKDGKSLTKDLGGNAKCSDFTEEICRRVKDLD
# Chain of UniProt P16278 (P16278 whole entry, looked up): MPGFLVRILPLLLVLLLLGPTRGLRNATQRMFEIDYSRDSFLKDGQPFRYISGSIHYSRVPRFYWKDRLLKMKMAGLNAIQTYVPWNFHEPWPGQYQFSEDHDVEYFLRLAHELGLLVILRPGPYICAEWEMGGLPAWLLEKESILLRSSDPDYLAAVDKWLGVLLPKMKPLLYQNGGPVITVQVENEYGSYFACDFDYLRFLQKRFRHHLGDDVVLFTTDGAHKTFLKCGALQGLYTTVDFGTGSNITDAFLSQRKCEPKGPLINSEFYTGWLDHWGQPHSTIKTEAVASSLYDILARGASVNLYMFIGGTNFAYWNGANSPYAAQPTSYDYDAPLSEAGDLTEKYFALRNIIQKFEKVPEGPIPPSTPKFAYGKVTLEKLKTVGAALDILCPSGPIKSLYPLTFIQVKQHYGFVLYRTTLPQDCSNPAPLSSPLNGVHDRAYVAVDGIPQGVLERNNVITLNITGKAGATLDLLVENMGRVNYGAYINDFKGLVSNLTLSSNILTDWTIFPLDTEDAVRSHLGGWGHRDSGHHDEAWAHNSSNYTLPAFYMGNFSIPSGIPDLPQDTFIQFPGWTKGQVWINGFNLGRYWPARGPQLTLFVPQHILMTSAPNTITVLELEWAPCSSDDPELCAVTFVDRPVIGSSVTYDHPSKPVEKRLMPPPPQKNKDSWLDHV
# Chain of UniProt P63218 (P63218 whole entry, looked up): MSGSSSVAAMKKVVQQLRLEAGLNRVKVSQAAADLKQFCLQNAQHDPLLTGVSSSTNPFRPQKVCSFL
# Chain of UniProt P0C0S5 (P0C0S5 whole entry, looked up): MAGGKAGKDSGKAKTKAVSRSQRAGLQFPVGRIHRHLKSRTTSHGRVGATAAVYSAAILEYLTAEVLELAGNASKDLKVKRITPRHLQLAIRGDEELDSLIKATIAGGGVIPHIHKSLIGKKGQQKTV
# Chain of UniProt Q86VS8 (Q86VS8 whole entry, looked up): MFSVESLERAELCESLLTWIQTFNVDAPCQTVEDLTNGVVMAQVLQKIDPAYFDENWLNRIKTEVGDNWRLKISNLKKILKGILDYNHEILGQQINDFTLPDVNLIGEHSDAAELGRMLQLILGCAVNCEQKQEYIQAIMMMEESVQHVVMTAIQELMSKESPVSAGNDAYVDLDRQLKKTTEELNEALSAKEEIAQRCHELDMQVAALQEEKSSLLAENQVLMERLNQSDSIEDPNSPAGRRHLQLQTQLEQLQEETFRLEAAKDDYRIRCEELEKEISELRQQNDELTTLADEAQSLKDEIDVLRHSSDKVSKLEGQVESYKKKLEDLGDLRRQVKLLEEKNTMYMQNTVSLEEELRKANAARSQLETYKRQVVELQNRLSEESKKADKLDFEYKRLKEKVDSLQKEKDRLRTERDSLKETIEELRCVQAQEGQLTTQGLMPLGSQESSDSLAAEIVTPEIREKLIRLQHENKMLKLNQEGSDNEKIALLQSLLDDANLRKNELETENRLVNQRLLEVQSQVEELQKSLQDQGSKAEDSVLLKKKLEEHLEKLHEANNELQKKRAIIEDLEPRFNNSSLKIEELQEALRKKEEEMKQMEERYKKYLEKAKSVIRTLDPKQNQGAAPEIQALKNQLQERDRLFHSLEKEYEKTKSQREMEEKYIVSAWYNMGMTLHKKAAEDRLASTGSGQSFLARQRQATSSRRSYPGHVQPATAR
# Chain of UniProt P29083 (P29083 whole entry, looked up): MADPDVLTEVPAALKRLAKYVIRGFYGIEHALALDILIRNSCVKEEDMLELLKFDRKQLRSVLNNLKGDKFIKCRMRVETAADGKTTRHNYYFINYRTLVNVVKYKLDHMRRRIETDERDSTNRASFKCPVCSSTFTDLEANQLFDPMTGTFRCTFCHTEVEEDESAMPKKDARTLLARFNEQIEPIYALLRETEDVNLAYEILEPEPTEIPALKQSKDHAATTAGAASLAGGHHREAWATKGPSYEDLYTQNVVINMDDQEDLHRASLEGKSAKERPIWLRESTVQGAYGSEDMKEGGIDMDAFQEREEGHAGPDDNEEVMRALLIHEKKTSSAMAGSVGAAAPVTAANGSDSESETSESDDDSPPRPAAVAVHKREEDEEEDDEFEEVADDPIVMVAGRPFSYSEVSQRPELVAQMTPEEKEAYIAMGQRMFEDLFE
# Chain of UniProt P55084 (P55084 whole entry, looked up): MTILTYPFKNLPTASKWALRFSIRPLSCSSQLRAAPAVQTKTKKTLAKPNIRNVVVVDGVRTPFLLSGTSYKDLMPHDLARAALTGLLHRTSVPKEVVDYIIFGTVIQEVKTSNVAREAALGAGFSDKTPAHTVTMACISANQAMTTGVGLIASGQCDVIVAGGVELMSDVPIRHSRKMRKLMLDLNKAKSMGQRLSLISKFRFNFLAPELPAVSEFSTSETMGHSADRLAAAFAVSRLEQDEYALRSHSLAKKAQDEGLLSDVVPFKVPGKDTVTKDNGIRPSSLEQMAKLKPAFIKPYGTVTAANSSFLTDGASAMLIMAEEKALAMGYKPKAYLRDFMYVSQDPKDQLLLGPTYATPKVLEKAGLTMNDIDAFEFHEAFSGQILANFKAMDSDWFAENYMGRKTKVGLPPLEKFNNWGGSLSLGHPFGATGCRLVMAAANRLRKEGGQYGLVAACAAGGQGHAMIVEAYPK
# Chain of UniProt Q86UL3 (Q86UL3 whole entry, looked up): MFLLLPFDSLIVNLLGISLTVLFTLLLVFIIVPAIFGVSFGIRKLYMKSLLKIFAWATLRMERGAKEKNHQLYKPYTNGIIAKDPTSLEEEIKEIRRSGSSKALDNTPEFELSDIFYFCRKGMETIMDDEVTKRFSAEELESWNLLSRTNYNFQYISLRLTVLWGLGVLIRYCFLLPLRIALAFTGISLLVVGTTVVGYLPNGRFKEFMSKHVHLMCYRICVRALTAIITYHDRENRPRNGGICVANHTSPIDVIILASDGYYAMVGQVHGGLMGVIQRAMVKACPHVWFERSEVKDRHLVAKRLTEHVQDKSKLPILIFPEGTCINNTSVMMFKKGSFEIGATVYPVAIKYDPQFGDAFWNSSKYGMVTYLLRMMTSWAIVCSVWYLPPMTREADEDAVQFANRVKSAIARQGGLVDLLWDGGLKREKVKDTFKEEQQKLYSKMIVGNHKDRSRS
# Chain of UniProt P0CL80 (P0CL80 whole entry, looked up): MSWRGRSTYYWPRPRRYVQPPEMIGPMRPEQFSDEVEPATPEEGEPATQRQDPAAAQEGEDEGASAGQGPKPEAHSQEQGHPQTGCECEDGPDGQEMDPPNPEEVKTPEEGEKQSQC
row,Target,log2 fold change
1,HMGB3 (UniProt O15347),-0.003 (inactive)
2,HNRNPUL1 (UniProt Q9BUJ2),0.014 (inactive)
3,FANCD2 isoform 1 (UniProt Q9BXW9),0.002 (inactive)
4,HOOK3 (UniProt Q86VS8),0.008 (inactive)
5,HECTD1 (UniProt Q9ULT8),0.026 (inactive)
6,HDGFL2 (UniProt Q7Z4V5),0.029 (inactive)
7,GTF2E1 (UniProt P29083),0.003 (inactive)
8,IFI30 (UniProt P13284),-0.008 (inactive)
9,GSK3B isoform 2 (UniProt P49841),-0.008 (inactive)
10,GIGYF2 (UniProt Q6Y7W6),0.005 (inactive)
11,GPAT4 (UniProt Q86UL3),-0.015 (inactive)
12,HTATIP2 isoform 3 (UniProt Q9BUP3),-0.017 (inactive)
13,H2AZ1 (UniProt P0C0S5),0.022 (inactive)
14,IFRD2 isoform 2 (UniProt Q12894),-0.116 (inactive)
15,GEMIN5 (UniProt Q8TEQ6),0.004 (inactive)
16,HIC2 (UniProt Q96JB3),0.015 (inactive)
17,GTF2B (UniProt Q00403),-0.026 (inactive)
18,IDH3A (UniProt P50213),0.008 (inactive)

row,Target,log2 fold change
1,HNRNPF (UniProt P52597),0.05 (inactive)
2,GAGE12F (UniProt P0CL80),0.004 (inactive)
3,GDE1 (UniProt Q9NZC3),0.106 (inactive)
4,GLB1 (UniProt P16278),0.014 (inactive)
5,FASTKD1 (UniProt Q53R41),-0.345 (inactive)
6,GALNT4 (UniProt Q8N4A0),-0.004 (inactive)
7,HHEX (UniProt Q03014),0.086 (inactive)
8,HPCAL1 (UniProt P37235),0.001 (inactive)
9,GNG5 (UniProt P63218),-0.071 (inactive)
10,GLYR1 (UniProt Q49A26),-0.076 (inactive)
11,HLTF (UniProt Q14527),-0.049 (inactive)
12,GTF2E2 (UniProt P29084),0.001 (inactive)
13,HADHB (UniProt P55084),-0.147 (inactive)
14,HBZ (UniProt P02008),0.004 (inactive)
15,FBXO42 (UniProt Q6P3S6),-0.038 (inactive)
16,GALNT11 (UniProt Q8NCW6),0.002 (inactive)
17,GNB2 (UniProt P62879),-0.034 (inactive)

# Compound: CC1=C(C2=C(C=C1)C(=O)C3=CC=CC=C3N2CCCN)C
# Test: as above
# Summary of the method: as §1
row,Target,log2 fold change
1,HMGB3 (UniProt O15347),0.016 (inactive)
2,HNRNPUL1 (UniProt Q9BUJ2),-0.096 (inactive)
3,FANCD2 isoform 1 (UniProt Q9BXW9),-0.369 (active)
4,HOOK3 (UniProt Q86VS8),0.02 (inactive)
5,HECTD1 (UniProt Q9ULT8),-0.158 (inactive)
6,HDGFL2 (UniProt Q7Z4V5),-0.709 (active)
7,GTF2E1 (UniProt P29083),-0.007 (inactive)
8,IFI30 (UniProt P13284),-0.099 (inactive)
9,GSK3B isoform 2 (UniProt P49841),-0.017 (inactive)
10,GIGYF2 (UniProt Q6Y7W6),0.021 (inactive)
11,GPAT4 (UniProt Q86UL3),0.047 (inactive)
12,HTATIP2 isoform 3 (UniProt Q9BUP3),0.025 (inactive)
13,H2AZ1 (UniProt P0C0S5),1.74 (active)
14,IFRD2 isoform 2 (UniProt Q12894),-1.69 (active)
15,GEMIN5 (UniProt Q8TEQ6),-0.28 (active)
16,HIC2 (UniProt Q96JB3),0.088 (inactive)
17,GTF2B (UniProt Q00403),0.07 (inactive)
18,IDH3A (UniProt P50213),0.015 (inactive)

row,Target,log2 fold change
1,HNRNPF (UniProt P52597),-0.087 (inactive)
2,GAGE12F (UniProt P0CL80),0.128 (inactive)
3,GDE1 (UniProt Q9NZC3),0.266 (inactive)
4,GLB1 (UniProt P16278),-0.015 (inactive)
5,FASTKD1 (UniProt Q53R41),0.2 (inactive)
6,GALNT4 (UniProt Q8N4A0),0.072 (inactive)
7,HHEX (UniProt Q03014),-0.074 (inactive)
8,HPCAL1 (UniProt P37235),-0.041 (inactive)
9,GNG5 (UniProt P63218),0.002 (inactive)
10,GLYR1 (UniProt Q49A26),-0.016 (inactive)
11,HLTF (UniProt Q14527),0.176 (inactive)
12,GTF2E2 (UniProt P29084),0.056 (inactive)
13,HADHB (UniProt P55084),0.104 (inactive)
14,HBZ (UniProt P02008),0.088 (inactive)
15,FBXO42 (UniProt Q6P3S6),0.086 (inactive)
16,GALNT11 (UniProt Q8NCW6),0.039 (inactive)
17,GNB2 (UniProt P62879),0.076 (inactive)
